Source: ChEMBL document CHEMBL3988442, “University of Dundee, Small-Polar-MMV Screening Library” (2021)

Tests used:
[1] = target: T1, Aspartate--tRNA(Asp/Asn) ligase (Mycobacterium tuberculosis (strain ATCC 25618 / H37Rv)) (UniProt P9WFW3); experiment: Assay for Asp RNA synthetase-1 from Mycobacterium tuberculosis; type: functional; design: scale not given: direction of the effect not stated beside the values; details: 30 µM; further: in the data most compounds retested in dose-response had high values
T1 sequence (whole entry): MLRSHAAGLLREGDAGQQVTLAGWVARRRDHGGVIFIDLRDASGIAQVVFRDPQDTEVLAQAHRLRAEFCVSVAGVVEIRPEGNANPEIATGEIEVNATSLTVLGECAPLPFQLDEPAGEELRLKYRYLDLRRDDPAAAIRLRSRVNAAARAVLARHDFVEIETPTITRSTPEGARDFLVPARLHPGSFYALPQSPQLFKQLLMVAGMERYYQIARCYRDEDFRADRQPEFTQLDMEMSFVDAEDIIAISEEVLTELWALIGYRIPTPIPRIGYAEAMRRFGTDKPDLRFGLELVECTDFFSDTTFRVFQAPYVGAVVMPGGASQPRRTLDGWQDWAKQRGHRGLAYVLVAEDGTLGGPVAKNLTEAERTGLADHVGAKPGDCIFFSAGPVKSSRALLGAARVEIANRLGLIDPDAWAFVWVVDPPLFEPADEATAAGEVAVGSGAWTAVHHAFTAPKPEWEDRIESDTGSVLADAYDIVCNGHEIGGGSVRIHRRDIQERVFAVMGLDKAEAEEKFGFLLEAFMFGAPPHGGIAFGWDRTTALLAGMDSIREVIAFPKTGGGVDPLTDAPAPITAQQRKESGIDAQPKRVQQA

[2] = target: Shiga toxin 2 (Escherichia coli O157:H7) (UniProt P09385+P09386); experiment: E. coli 0.157:H7 Shiga Toxin SOP - stx2 screening assay; type: functional; design: scale not given: direction of the effect not stated beside the values; details: 30 µM

Structure (SMILES) | Percent Effect [1] [%] | Percent Effect [2] [%]
CC(C)(C)c1n[nH]c(C2CN(C(=O)CCc3cscn3)CCO2)n1 (configuration not stated) | -2.97 | 7.94
COc1ccc(C)cc1CN(C)Cc1nc2c(cnn2C)c(=O)[nH]1 | 1.01 | 46.7
Nc1nccc(N2CCC(Cc3ccccc3Cl)(C(=O)O)CC2)n1 | -0.368 | -4.46
O=C(COc1cccc2c1CCC2=O)NCc1ccccc1F | 10.4 | -7.67
CC1CCCN(CCNC(=O)c2ccn(-c3ccccc3)n2)C1 (configuration not stated) | 5.86 | -20.3
Cc1nc(C)n(CC2CCCN(Cc3nc(C)c(C)o3)C2)n1 (configuration not stated) | 7.92 | 5.16
COCC(c1cccc(C(F)(F)F)c1)N(C)C(=O)c1ccncc1 (configuration not stated) | -1.77 | -15.3
Cc1ccccc1C1(CNc2nnc(C)c(C)c2C#N)CCOCC1 | 2.96 | 18.2
COc1cccc(COCC(=O)N2CCC(CC(N)=O)CC2)c1 | -3.72 | 32.3
CC(NC(=O)CSCC#N)c1ccccc1 (configuration not stated) | 2.98 | 13.3
CN(C(=O)c1cccc2[nH]ncc12)C1CCN(c2ccccn2)CC1 | 4.76 | 24.8
